In PubChem BioAssay (Tox21):
Inconclusive results are not listed. Activity calls are given as the source filed them. Unless noted, calls follow the shape of the dose curve; as a rule, active = well fitted curve in the direction sought with a large enough effect in the repeat runs; inconclusive = weak or mixed curves; inactive = no such curve, though single readings can be large; an effect the other way counts as inactive or inconclusive.

Columns and labels:
[1] = qHTS assay to test for compound auto fluorescence at 535 nm (green) in HEK293 cells (AID 720680)
[2] = qHTS assay to test for compound auto fluorescence at 460 nm (blue) in HEK293 cell free culture (AID 720681)
Procedure, shortened: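 Test compounds were pinned into cell-free culture medium (DMEM with 10% FBS) and fluorescence was read directly at Ex/Em 405/460 nm. Signals were expressed as fluorescence equivalents of triamterene, with DMSO vehicle as control.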

[3] = qHTS assay to test for compound auto fluorescence at 535 nm (green) in HEK293 cell free culture (AID 720682)
Procedure, shortened: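 Steps: dispense DMEM/10% FBS into empty wells; pin in compound or DMSO; measure fluorescence at 485/535 nm. Values are fluorescein equivalents.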

[4] = qHTS assay to test for compound auto fluorescence at 590 nm (red) in HEK293 cell free culture (AID 720683)
Procedure, shortened: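 Tox21 10K library compounds were pinned into cell-free DMEM with 10% FBS and fluorescence was read at excitation 540 nm. Activity is expressed as Rose Bengal sodium equivalency.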

[5] = qHTS assay to test for compound auto fluorescence at 590 nm (red) in HepG2 cell free culture (AID 720684)
Procedure, shortened: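 Ex 540 / Em 590 nm read of compound in cell-free MEM (10% FBS). Rose Bengal sodium reference.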

[6] = qHTS assay to test for compound auto fluorescence at 460 nm (blue) in HepG2 cell free culture (AID 720685)
Procedure, shortened: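 Cell-free plates of MEM plus 10% FBS received 23 nL compound or DMSO vehicle; blue-channel (405/460 nm) intensity scored against triamterene as reference fluorophore.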

[7] = qHTS assay to test for compound auto fluorescence at 535 nm (green) in HepG2 cell free culture (AID 720686)
[8] = qHTS assay to test for compound auto fluorescence at 460 nm (blue) in HepG2 cells (AID 720687)
Procedure, shortened: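 Cells (2,000/well in MEM with 10% FBS) attached overnight at 37 C, then were exposed to compound or DMSO for 1 hr at 37 C, 5% CO2. Fluorescence read at Ex/Em 405/460 nm, expressed as triamterene-equivalent signal.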

[9] = molecular target: Glucocorticoid receptor (Homo sapiens) (UniProt P04150); test: qHTS assay to identify small molecule agonists of the glucocorticoid receptor (GR) signaling pathway (AID 720691; active = well fitted activation curve with a large enough effect in the signal ratio in the repeat runs, not every such curve was filed as active; the % refers to the signal ratio)
Procedure, shortened: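 Steps: seed GR-bla HeLa cells, incubate 4 h at 37 C/5% CO2; pin-transfer DMSO-dissolved compounds; incubate 18 h at 37 C; add LiveBLAzer B/G FRET substrate; after 2 h at room temperature, measure fluorescence.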

[10] = molecular target: Glucocorticoid receptor (Homo sapiens) (UniProt P04150); test: qHTS assay to identify small molecule antagonists of the glucocorticoid receptor (GR) signaling pathway (AID 720692; active = well fitted inhibition curve with a large enough effect in the signal ratio in the repeat runs, not every such curve was filed as active; the % refers to the signal ratio)
Procedure, shortened: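 Antagonism was scored as loss of dexamethasone-driven (5 nM final) reporter signal in HeLa cells bearing a glucocorticoid response element–beta-lactamase construct, after 18 h compound exposure at 37 C and 2 h FRET substrate loading.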

[11] = qHTS assay to identify small molecule antagonists of the glucocorticoid receptor (GR) signaling pathway - cell viability counter screen (AID 720693); also: nearly all actives have a fitted effect of over 55% in size
[12] = qHTS assay for identifying genotoxic compounds that show differential cytotoxicity against isogenic chicken DT40 cell lines with known DNA damage response pathways - wild type cell line (AID 743012); also: nearly all actives have a fitted effect of over 60% in size
Procedure, shortened: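 Cytotoxicity in repair-proficient parental chicken DT40 cells serves as the comparator for Rad54/Ku70- and Rev3-deficient lines. Cells were exposed to compounds for 40 h at 37 C/5% CO2, and ATP-based luminescence (CellTiter-Glo) measured viability.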

[13] = qHTS assay for identifying genotoxic compounds that show differential cytotoxicity against isogenic chicken DT40 cell lines with known DNA damage response pathways - Rev3 mutant cell line (AID 743014); also: nearly all actives have a fitted effect of over 55% in size
[14] = qHTS assay for identifying genotoxic compounds that show differential cytotoxicity against isogenic chicken DT40 cell lines with known DNA damage response pathways - Rad54/Ku70 mutant cell line (AID 743015); also: nearly all actives have a fitted effect of over 60% in size
[15] = qHTS assay to identify small molecule antagonists of the androgen receptor (AR) signaling pathway - cell viability counter screen (AID 743033; also: nearly all actives have a fitted effect of over 45% in size)
[16] = qHTS assay to identify small molecule antagonists of the androgen receptor (AR) signaling pathway using the MDA cell line - cell viability counter screen (AID 743041; also: nearly all actives have a fitted effect of over 45% in size)
Procedure, shortened: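 In this qHTS counter assay, fluorescence intensity after CellTiter-Fluor addition indicated viability of MDA-kb2 AR-luc cells given compounds and R1881 for 16 h at 37C.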

[17] = qHTS assay to identify small molecule antagonists of the thyroid receptor (TR) signaling pathway - cell viability counter screen (AID 743064); also: nearly all actives have a fitted effect of over 50% in size
Procedure, shortened: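 Plate GH3.TRE-Luc cells; incubate 4 h at 37 °C; add compound, then T3 to 1 nM final; incubate 23.5 h; add CellTiter-Fluor; incubate 30 min at 37 °C, 5% CO2; read fluorescence.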

[18] = qHTS assay to identify small molecule antagonists of the thyroid receptor (TR) signaling pathway (AID 743065); also: series mostly up to about 70 µM; nearly all actives have a fitted effect of over 55% in size
Procedure, shortened: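 GH3.TRE-Luc rat pituitary cells carrying two TR response elements driving luciferase were plated for 4 h, given compound plus 1 nM T3 (final), and incubated 23.5 h at 37 C. ONE-Glo luminescence measured reporter inhibition; CellTiter-Fluor fluorescence tracked cytotoxicity.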

[19] = molecular target: Androgen receptor (Homo sapiens) (UniProt P10275); test: qHTS assay to identify small molecule agonists of the androgen receptor (AR) signaling pathway (AID 743036; active = well fitted activation curve with a large enough effect in the signal ratio in the repeat runs, with a control signal flat, not every such curve was filed as active; the % refers to the signal ratio)
Procedure, shortened: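 Reporter line: GeneBLAzer AR-UAS-bla-GripTite (HEK293). Steps: plate cells, 4 h rest, add compounds, 16 h at 37C, add LiveBLAzer B/G substrate, 2 h at RT, read fluorescence.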

[20] = molecular target: Androgen receptor (Homo sapiens) (UniProt P10275); test: qHTS assay to identify small molecule agonists of the androgen receptor (AR) signaling pathway using the MDA cell line (AID 743040; also: nearly all actives have a fitted effect of over 20% in size)
Procedure, shortened: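 Cell-based luciferase reporter: MDA-kb2, MMTV promoter (AR + GR response elements). 16 h compound exposure at 37C; ONE-Glo, 30 min RT, luminescence.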
% is scaled to controls: 0 for no effect and ±100 for the full control effect.

Sequence of Glucocorticoid receptor (Homo sapiens) (P04150 whole entry, looked up): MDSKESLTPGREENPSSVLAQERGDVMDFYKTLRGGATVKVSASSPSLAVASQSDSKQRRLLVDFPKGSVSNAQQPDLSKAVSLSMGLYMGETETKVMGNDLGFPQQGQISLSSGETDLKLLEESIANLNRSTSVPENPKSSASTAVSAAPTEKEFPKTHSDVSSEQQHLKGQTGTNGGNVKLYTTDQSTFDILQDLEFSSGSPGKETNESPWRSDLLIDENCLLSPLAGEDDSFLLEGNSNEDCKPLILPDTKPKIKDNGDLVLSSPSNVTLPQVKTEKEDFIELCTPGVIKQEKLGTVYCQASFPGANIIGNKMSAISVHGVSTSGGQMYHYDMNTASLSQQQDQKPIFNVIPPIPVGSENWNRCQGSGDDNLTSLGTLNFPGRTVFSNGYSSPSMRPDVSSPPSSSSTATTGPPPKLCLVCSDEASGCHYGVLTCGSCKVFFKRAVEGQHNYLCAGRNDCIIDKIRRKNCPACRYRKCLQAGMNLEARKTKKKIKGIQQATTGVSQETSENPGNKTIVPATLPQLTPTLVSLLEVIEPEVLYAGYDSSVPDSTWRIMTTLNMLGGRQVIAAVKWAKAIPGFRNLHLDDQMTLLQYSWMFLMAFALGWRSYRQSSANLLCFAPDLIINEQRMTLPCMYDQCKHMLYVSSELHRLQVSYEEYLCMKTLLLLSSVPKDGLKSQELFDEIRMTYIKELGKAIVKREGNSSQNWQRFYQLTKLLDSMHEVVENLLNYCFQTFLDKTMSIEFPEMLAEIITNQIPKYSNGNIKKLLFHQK
Sequence of Androgen receptor (Homo sapiens) (P10275 whole entry, looked up): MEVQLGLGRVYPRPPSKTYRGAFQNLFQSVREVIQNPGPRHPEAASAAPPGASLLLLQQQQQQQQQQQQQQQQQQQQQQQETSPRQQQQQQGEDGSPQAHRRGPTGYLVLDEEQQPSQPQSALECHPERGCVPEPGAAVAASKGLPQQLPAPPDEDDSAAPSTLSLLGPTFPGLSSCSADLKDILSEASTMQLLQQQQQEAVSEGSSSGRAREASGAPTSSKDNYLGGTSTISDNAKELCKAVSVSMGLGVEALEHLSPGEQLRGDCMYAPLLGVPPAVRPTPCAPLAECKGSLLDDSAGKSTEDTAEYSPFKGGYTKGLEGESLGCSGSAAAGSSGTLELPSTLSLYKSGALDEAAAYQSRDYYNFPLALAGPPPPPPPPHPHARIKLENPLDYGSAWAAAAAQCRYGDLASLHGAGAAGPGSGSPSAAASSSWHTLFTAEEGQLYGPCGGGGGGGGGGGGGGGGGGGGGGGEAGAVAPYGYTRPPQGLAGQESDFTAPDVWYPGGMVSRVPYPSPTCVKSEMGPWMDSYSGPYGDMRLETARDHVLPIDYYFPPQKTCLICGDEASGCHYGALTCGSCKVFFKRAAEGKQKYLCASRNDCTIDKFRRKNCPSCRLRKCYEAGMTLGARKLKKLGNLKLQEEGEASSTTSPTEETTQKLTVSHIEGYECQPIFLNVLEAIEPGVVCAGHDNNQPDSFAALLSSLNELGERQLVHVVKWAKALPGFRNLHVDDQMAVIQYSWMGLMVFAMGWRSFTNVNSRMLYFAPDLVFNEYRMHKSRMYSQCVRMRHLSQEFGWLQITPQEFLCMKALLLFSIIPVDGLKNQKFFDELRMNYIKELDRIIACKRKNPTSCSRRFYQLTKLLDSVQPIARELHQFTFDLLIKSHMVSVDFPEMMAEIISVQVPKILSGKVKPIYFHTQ

Cn1c(=O)c2c(ncn2CC(O)CO)n(C)c1=O (centres undefined)
inactive: fluorescence, % of fluorescein [1] -0.0383% [at 18.6 µM] | fluorescence, % of fluorescent control [2] -0.0654% [at 18.6 µM] | activity change [3] -0.0177% [at 18.6 µM] | fluorescence, % of fluorescent control [4] 0.293% [at 18.6 µM] | fluorescence, % of Rose Bengal [5] -0.139% [at 18.6 µM] | fluorescence, % of fluorescent control [6] -0.106% [at 18.6 µM] | fluorescence, % of fluorescein control [7] -0.0139% [at 18.6 µM] | fluorescence, % of fluorescent control [8] -0.0218% [at 18.6 µM] | Potency [9] | Potency [10] | Potency [11] | Potency [12] | Potency [13] | Potency [14] | Potency [15] | Potency [16] | Potency [17] | Potency [18]

CC(C)=CCCC(C)CC=O (centres undefined)
inactive: outcome [1] | Potency [2] | outcome [3] | outcome [4] | outcome [5] | Potency [6] | outcome [7] | Potency [8] | Potency [9] | Potency [10] | Potency [11] | Potency [12] | Potency [13] | Potency [14] | Potency [15] | Potency [16] | Potency [17] | Potency [18]

O=C(C(=O)c1ccc(Br)cc1)c1ccc(Br)cc1
inactive: fluorescence, % of fluorescein [1] -0.0337% [at 18.6 µM] | fluorescence, % of fluorescent control [2] -0.0047% [at 18.6 µM] | activity change [3] 0.0143% [at 18.6 µM] | fluorescence, % of fluorescent control [4] -0.0329% [at 18.6 µM] | fluorescence, % of Rose Bengal [5] -0.0316% [at 18.6 µM] | fluorescence, % of fluorescent control [6] -0.0311% [at 18.6 µM] | fluorescence, % of fluorescein control [7] -0.0449% [at 18.6 µM] | fluorescence, % of fluorescent control [8] 0.0185% [at 18.6 µM] | Potency [9] | Potency [10] | Potency [11] | Potency [12] | Potency [13] | Potency [14] | Potency [15] | outcome [19] | Potency [20] | Potency [17] | Potency [18]

Cc1ccc(C(C)c2ccc(C)c(C)c2)cc1C
inactive: outcome [1] | Potency [2] | outcome [3] | outcome [4] | outcome [5] | Potency [6] | outcome [7] | Potency [8] | Potency [9] | Potency [10] | Potency [11] | Potency [12] | Potency [13] | Potency [14] | Potency [15] | Potency [16] | Potency [17]

CC(=O)CC(=O)c1ccccc1
inactive: outcome [1] | Potency [2] | outcome [3] | outcome [4] | outcome [5] | Potency [6] | outcome [7] | Potency [8] | Potency [9] | Potency [10] | Potency [11] | Potency [12] | Potency [13] | Potency [14] | Potency [15] | Potency [16] | Potency [17] | Potency [18]

COc1ccccc1OC(=O)Oc1ccccc1OC
inactive: outcome [1] | Potency [2] | outcome [3] | outcome [4] | outcome [5] | Potency [6] | outcome [7] | Potency [8] | Potency [9] | Potency [10] | Potency [11] | Potency [12] | Potency [13] | Potency [14] | Potency [15] | outcome [19] | Potency [20] | Potency [16] | Potency [17] | Potency [18]

CCCCCCCC/C=C\CCCCCCCC(N)=O
inactive: outcome [1] | Potency [2] | outcome [3] | outcome [4] | outcome [5] | Potency [6] | outcome [7] | Potency [8] | Potency [9] | Potency [10] | Potency [11] | Potency [12] | Potency [13] | Potency [14] | Potency [15] | outcome [19] | Potency [20] | Potency [16] | Potency [18]

O=C(c1ccc(O)cc1)c1ccc(O)cc1
inactive: outcome [1] | Potency [2] | outcome [3] | outcome [4] | outcome [5] | Potency [6] | outcome [7] | Potency [8] | Potency [9] | Potency [10] | Potency [11] | Potency [12] | Potency [13] | Potency [14] | Potency [15] | Potency [20] | Potency [16] | Potency [17] | Potency [18]

O=C(O)Cc1sc(-c2ccccc2)nc1-c1ccc(Cl)cc1
inactive: outcome [1] | Potency [2] | outcome [3] | outcome [4] | outcome [5] | Potency [6] | outcome [7] | Potency [8] | Potency [9] | Potency [10] | Potency [11] | Potency [12] | Potency [13] | Potency [14] | Potency [15] | Potency [20] | Potency [16] | Potency [17]

CC(C)CC=O
inactive: outcome [1] | Potency [2] | outcome [3] | outcome [4] | outcome [5] | Potency [6] | outcome [7] | Potency [8] | Potency [9] | Potency [10] | Potency [11] | Potency [12] | Potency [13] | Potency [14] | Potency [15] | Potency [16]

CCOC(=O)CC(=O)c1cc(F)c(Cl)nc1Cl
inactive: outcome [1] | Potency [2] | outcome [3] | outcome [4] | outcome [5] | Potency [6] | outcome [7] | Potency [8] | Potency [9] | Potency [10] | Potency [11] | Potency [13] | Potency [14] | Potency [16] | Potency [17] | Potency [18]

CCCCCCCCCCCCC(=O)O
inactive: outcome [1] | Potency [2] | outcome [3] | outcome [4] | outcome [5] | Potency [6] | outcome [7] | Potency [8] | Potency [9] | Potency [11] | Potency [12] | Potency [13] | Potency [14] | Potency [15] | Potency [16] | Potency [17] | Potency [18]

CC(CN)CCCN (centres undefined)
inactive: outcome [1] | Potency [2] | outcome [3] | outcome [4] | outcome [5] | Potency [6] | outcome [7] | Potency [8] | Potency [9] | Potency [10] | Potency [11] | Potency [12] | Potency [13] | Potency [14] | Potency [16] | Potency [17] | Potency [18]

CCCCCCCCCCCCCCCBr
inactive: outcome [1] | Potency [2] | outcome [3] | outcome [4] | outcome [5] | Potency [6] | outcome [7] | Potency [8] | Potency [9] | Potency [11] | Potency [12] | Potency [13] | Potency [14] | Potency [15] | Potency [16] | Potency [17] | Potency [18]
